# Targets with a hit are over-represented here; the source holds about 8,800 in all. About 0.5% of all pairs of compound and target were hits. Unmarked numbers belong to inactive results.
# How the values were obtained:
# Assay in all cases: log2 fold change, soluble protein after heating vs DMSO (PISA); higher = thermal stabilisation; K562 lysate, 10 uM; active = over 0.2 and 3.5 SD of the protein, either way, in both replicates (recomputed)
# [1] = compound: CN1CC[C@H](c2c(O)cc(O)c3c(=O)cc(-c4ccccc4Cl)oc23)[C@H](O)C1 [alvocidib]
# Outline: (§1)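 Following dounce homogenisation of K562 pellets in PBS pH 7.4 with 1 mM MgCl2, crude extract at 1 mg/mL protein was incubated for 30 min with 10 μM compound. Aliquots were then heated for 3 min over 48°C-58°C and pooled, NP-40 was added to 0.5% at 4°C, and soluble protein was recovered as the supernatant at 21,000xg for 90 min. Channel-sum-equalised TMTpro 16plex LC-MS/MS quantified this protein. Each value, from duplicates, is a log-two fold change in thermal stability relative to solvent controls.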
# [2] = compound: CN1CCc2c(c3ccccc3n2Cc2ccc(C(=O)NO)cc2)C1 [Tubastatin A]
# Outline: as §1
# [3] = compound: CNC(=O)C1=CC=CC=C1NC2=NC(=NC=C2Cl)NC3=C(C=C(C=C3)N4CCOCC4)OC
# Outline: as §1
# [4] = compound: CNC(=O)c1ccc(Nc2ncc(C(F)(F)F)c(NCc3nccnc3N(C)S(C)(=O)=O)n2)cc1 [defactinib]
# Outline: as §1
# [5] = compound: CNc1nc(-c2ccc3c(N)n[nH]c3c2)cc(N2C[C@@H](C(=O)NC3CCCCC3)CC[C@H]2C)n1
# Outline: as §1
# [6] = compound: COC(=O)N[C@@H](C)CNc1nccc(-c2cn(C(C)C)nc2-c2cc(Cl)cc(NS(C)(=O)=O)c2F)n1 [encorafenib]
# Outline: as §1
# [7] = compound: COC(=O)[C@H](CCSC)NC(=O)C1=C(C=C(C=C1)NC[C@H](CS)N)C2=CC=CC=C2
# Outline: as §1
# [8] = compound: COc1cc(Nc2ncc3c(n2)-c2ccc(Cl)cc2C(c2c(F)cccc2OC)=NC3)ccc1C(=O)O [alisertib]
# Outline: as §1
# [9] = compound: COc1cc2nc(-c3cc(F)ccc3O)nc(N[C@@H]3CNC[C@H]3C(C)(C)O)c2cc1OC
# Outline: as §1
# [10] = compound: COc1cc2ncnc(Nc3ccc(F)c(Cl)c3)c2cc1OCCCN1CCOCC1 [gefitinib]
# Outline: as §1
# [11] = compound: CS(=O)(=O)CCNCc1ccc(-c2ccc3ncnc(Nc4ccc(OCc5cccc(F)c5)c(Cl)c4)c3c2)o1 [lapatinib]
# Outline: as §1
# [12] = compound: CS(=O)(=O)N1CCN(Cc2cc3nc(-c4cccc5[nH]ncc45)nc(N4CCOCC4)c3s2)CC1 [pictilisib]
# Outline: as §1
# [13] = compound: C[C@@H](Oc1cc(-c2cnn(C3CCNCC3)c2)cnc1N)c1c(Cl)ccc(F)c1Cl [crizotinib]
# Outline: as §1
# [14] = compound: C[C@H](C1=CC=C(C=C1)C(=O)NC2=C3C=CNC3=NC=C2)N
# Outline: as §1
# [15] = compound: C[C@H](Nc1ncnc2nc[nH]c12)c1cc2cccc(Cl)c2c(=O)n1-c1ccccc1 [duvelisib]
# Outline: as §1
# [16] = compound: Cc1cc(Nc2cc(CN3CCOCC3)c3nc(C)c(Cc4ccc(Cl)cc4F)n3n2)n[nH]1 [gandotinib]
# Outline: as §1
# [17] = compound: Cc1cc(Nc2cc(N3CCN(C)CC3)nc(Sc3ccc(NC(=O)C4CC4)cc3)n2)n[nH]1 [tozasertib]
# Outline: as §1
# [18] = compound: Cc1ccc(-n2nc(C(C)(C)C)cc2NC(=O)Nc2ccc(OCCN3CCOCC3)c3ccccc23)cc1 [doramapimod]
# Outline: as §1
# [19] = compound: Cc1ccc(NC(=O)c2ccc(CN3CC[C@H](N(C)C)C3)c(C(F)(F)F)c2)cc1Nc1nccc(-c2cncnc2)n1 [bafetinib]
# Outline: as §1
# [20] = compound: Cc1cccc(CC(=O)N2CCc3c2ccc(-c2cn(C)c4ncnc(N)c24)c3F)n1
# Outline: as §1
# Sequence of UniProt Q4G0N4 (Q4G0N4 whole entry, looked up): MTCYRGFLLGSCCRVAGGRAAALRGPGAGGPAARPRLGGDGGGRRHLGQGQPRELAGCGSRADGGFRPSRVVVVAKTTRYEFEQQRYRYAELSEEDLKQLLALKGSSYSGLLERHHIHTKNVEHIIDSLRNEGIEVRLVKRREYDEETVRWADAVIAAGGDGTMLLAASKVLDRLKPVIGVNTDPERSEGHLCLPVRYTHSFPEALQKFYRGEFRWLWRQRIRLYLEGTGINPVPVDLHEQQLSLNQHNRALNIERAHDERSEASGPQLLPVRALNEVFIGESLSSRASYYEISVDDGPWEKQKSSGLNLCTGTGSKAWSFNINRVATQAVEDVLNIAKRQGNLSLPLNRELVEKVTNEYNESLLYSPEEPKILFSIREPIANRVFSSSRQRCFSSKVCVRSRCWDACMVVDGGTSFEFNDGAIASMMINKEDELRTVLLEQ
# Sequence of UniProt Q13423 (Q13423 whole entry, looked up): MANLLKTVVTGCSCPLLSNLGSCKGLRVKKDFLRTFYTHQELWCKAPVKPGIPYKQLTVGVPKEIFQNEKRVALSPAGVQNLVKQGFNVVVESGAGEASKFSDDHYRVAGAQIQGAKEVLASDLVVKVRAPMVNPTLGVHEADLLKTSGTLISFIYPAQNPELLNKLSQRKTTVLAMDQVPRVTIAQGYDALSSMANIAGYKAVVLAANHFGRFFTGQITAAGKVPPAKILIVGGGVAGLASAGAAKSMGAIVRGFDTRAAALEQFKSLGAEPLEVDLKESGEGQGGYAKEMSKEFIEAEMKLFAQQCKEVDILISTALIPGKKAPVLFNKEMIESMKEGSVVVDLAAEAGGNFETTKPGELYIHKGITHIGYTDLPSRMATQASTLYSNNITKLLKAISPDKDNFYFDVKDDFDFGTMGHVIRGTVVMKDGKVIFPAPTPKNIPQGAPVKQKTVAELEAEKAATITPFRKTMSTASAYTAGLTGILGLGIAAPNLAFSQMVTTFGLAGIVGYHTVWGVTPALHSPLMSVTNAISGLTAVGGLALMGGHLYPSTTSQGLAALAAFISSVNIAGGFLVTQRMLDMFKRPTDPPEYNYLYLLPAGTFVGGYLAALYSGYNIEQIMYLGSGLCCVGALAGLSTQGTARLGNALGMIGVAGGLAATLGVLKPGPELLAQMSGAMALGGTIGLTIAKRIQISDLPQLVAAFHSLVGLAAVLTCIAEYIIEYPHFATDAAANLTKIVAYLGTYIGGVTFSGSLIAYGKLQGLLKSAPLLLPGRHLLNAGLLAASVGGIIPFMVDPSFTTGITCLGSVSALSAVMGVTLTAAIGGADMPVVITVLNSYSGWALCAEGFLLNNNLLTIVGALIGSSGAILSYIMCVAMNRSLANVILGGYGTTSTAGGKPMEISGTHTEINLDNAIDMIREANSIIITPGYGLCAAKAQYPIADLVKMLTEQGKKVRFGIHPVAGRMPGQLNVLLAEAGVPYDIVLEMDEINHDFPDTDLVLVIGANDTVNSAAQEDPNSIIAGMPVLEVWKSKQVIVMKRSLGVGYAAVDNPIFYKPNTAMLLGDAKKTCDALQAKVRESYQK
# Sequence of UniProt P80303 (P80303 whole entry, looked up): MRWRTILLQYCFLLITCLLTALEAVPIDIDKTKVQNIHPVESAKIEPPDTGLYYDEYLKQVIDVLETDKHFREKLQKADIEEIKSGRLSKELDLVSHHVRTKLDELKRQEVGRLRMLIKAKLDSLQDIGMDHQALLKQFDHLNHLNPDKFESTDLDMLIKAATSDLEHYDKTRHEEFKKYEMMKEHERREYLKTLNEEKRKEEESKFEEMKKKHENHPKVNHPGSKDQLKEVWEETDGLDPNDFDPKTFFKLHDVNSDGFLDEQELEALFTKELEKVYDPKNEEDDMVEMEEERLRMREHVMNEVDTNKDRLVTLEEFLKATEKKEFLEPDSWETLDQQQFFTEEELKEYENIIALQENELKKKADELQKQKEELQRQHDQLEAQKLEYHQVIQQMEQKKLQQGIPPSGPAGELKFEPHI
# Sequence of UniProt Q96NT1 (Q96NT1 whole entry, looked up): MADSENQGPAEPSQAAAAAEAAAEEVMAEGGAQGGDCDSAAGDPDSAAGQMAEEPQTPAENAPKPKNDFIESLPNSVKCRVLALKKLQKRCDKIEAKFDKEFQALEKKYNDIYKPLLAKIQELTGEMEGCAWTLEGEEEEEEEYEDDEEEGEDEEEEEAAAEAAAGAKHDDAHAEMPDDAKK
# Sequence of UniProt P55160 (P55160 whole entry, looked up): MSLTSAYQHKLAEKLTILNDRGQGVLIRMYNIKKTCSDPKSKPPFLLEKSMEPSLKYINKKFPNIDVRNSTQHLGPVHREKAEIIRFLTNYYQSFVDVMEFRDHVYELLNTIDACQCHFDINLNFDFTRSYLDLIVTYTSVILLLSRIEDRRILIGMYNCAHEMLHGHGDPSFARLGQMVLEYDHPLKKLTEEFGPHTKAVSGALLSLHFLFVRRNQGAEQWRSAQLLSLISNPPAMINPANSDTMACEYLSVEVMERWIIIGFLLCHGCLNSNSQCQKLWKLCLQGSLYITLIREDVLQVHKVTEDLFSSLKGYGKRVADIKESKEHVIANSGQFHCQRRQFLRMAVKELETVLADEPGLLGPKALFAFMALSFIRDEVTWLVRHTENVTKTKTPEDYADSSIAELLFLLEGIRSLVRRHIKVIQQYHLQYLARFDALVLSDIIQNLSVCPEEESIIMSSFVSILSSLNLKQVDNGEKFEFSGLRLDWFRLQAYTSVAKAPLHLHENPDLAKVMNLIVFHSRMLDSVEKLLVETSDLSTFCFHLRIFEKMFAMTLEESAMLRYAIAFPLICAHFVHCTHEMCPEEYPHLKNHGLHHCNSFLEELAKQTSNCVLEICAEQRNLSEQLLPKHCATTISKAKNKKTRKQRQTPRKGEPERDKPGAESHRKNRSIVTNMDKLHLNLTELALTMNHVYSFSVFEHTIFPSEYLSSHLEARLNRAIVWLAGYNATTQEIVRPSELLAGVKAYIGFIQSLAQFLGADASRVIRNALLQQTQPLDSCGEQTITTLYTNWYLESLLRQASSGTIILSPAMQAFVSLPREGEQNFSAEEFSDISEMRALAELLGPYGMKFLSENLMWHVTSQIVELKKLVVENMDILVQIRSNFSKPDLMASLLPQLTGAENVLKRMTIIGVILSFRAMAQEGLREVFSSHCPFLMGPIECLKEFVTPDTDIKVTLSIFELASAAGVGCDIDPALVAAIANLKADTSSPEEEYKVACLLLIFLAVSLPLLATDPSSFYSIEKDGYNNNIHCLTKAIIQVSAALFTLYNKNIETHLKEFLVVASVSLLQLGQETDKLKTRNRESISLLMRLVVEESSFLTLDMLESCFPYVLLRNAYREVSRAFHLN
# Sequence of UniProt Q15653 (Q15653 whole entry, looked up): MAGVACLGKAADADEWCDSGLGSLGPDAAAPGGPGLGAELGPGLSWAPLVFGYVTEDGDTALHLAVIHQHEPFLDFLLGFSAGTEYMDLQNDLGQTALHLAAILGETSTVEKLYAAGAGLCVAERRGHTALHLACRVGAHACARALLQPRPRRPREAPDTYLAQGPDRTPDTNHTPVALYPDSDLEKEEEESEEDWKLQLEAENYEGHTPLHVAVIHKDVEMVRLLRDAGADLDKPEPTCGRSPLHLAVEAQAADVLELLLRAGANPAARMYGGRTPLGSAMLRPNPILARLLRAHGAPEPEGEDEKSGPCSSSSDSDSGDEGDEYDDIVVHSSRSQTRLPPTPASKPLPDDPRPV
# Sequence of UniProt O94776 (O94776 whole entry, looked up): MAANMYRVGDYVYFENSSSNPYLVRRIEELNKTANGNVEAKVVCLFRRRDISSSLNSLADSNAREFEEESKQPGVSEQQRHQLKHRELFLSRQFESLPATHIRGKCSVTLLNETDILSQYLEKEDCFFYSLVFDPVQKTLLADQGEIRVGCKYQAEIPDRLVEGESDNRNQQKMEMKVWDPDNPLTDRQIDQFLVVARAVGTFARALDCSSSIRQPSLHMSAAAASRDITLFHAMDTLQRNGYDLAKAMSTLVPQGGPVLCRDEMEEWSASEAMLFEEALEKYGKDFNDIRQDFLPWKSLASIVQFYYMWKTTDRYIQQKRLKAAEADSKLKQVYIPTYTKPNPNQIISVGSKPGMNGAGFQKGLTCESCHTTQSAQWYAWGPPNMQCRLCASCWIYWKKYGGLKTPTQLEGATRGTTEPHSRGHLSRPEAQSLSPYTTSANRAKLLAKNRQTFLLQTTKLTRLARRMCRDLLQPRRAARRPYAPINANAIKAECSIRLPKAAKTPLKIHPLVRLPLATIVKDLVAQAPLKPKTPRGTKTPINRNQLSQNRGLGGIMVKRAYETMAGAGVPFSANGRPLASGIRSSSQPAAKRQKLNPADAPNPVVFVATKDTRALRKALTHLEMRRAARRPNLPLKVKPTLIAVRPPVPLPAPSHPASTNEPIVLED
Target,log2 fold change [1],log2 fold change [2],log2 fold change [3],log2 fold change [4],log2 fold change [5],log2 fold change [6],log2 fold change [7],log2 fold change [8],log2 fold change [9],log2 fold change [10],log2 fold change [11],log2 fold change [12],log2 fold change [13],log2 fold change [14],log2 fold change [15],log2 fold change [16],log2 fold change [17],log2 fold change [18],log2 fold change [19],log2 fold change [20]
NIPBL (UniProt Q6KC79),-0.008,-0.183,-0.04,0.006,0,0.008,0.09,-0.066,0.035,0.027,-0.03,-0.081,-0.034,0.039,0,-0.094,-0.005,0.033,0.001,0.016
NFKBIB (UniProt Q15653),-0.146,-0.077,0.053,-0.007,-0.006,0.006,0.06,0,-0.031,0.064,0.093,-0.011,-0.055,-0.36 (active),0.004,0.095,-0.024,0.024,-0.049,0.127
NNT (UniProt Q13423),0.006,0.035,0.021,-0.005,-0.04,-0.018,-0.017,-0.001,0.021,0.012,-0.047,-0.046,0.03,0.013,0.039,-0.445 (active),-0.014,0.011,-0.006,0.003
NADK2 (UniProt Q4G0N4),-0.025,0.106,-0.036,0,0.04,-0.052,0.3 (active),-0.022,-0.004,-0.009,0.02,-0.028,-0.005,-0.04,0.03,0.004,0.012,-0.002,0.01,0.017
NAP1L5 (UniProt Q96NT1),0.161,-0.039,0.008,-0.032,-0.082,0.01,-0.047,0.021,-0.039,0.02,0.079,0.017,0.094,0.616 (active),0.099,-0.299,-0.016,-0.171,0.076,-0.174
MTA2 (UniProt O94776),0.005,-0.049,-0.002,0.016,-0.01,0.009,0.134,0.012,-0.005,-0.02,-0.003,0.017,0,0.013,0,-0.033,-0.016,0.031,-0.009,0.021
NUCB2 (UniProt P80303),0.061,0.036,0.007,-0.039,0.005,0.001,-0.027,0.003,0.014,0.004,-0.006,-0.006,0.041,0.253 (active),0.008,-0.044,0.003,-0.024,-0.022,-0.126
NCKAP1L (UniProt P55160),-0.033,-0.043,0.198,0.009,0.063,0.058,-0.223,0.022,-0.025,-0.059,0,0,-0.061,-0.002,0.02,0.025,0.018,-0.011,-0.324,0.017

# Reference: the supplement of paper PMC10849652
